Calls of active or inactive are those of the source. Unless noted, how the calls were made is not given here.

Experiment [1] is described as follows: anti-His antibody binders, primary screen, artefact control for SMM control protein annotation, biochemical, small-molecule microarray, 635 nm fluorescence (AID 1128).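 Further: score merges feature fluorescence with signal-to-noise for each printed compound spot.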 Conditions: anti-His Alexa647 antibody binding, higher = more signal.
Experiment [2] deals with Human papillomavirus type 1a E7 protein (residues 1-88). In words: HPV1a E7 small-molecule binders, primary screen, biochemical, small-molecule microarray, residues 1-88, 635 nm (AID 1129). The settings on record: small-molecule microarray binding, fluorescence 635 nm; higher = more signal.
For experiment [3], the target named is Focal adhesion kinase 1 (Homo sapiens) (UniProt Q05397). In words: small-molecule microarray binders of FAK, primary screen, biochemical, 635/667 nm fluorescence, BSA, DTT (AID 1130).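 Further: composite of spot emission at 667 nm and signal to noise over triplicate slides.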 Conditions: PTK2 binding, 635 nm fluorescence, higher = more signal.
Chain of Focal adhesion kinase 1 (Homo sapiens) (Q05397 whole entry, looked up): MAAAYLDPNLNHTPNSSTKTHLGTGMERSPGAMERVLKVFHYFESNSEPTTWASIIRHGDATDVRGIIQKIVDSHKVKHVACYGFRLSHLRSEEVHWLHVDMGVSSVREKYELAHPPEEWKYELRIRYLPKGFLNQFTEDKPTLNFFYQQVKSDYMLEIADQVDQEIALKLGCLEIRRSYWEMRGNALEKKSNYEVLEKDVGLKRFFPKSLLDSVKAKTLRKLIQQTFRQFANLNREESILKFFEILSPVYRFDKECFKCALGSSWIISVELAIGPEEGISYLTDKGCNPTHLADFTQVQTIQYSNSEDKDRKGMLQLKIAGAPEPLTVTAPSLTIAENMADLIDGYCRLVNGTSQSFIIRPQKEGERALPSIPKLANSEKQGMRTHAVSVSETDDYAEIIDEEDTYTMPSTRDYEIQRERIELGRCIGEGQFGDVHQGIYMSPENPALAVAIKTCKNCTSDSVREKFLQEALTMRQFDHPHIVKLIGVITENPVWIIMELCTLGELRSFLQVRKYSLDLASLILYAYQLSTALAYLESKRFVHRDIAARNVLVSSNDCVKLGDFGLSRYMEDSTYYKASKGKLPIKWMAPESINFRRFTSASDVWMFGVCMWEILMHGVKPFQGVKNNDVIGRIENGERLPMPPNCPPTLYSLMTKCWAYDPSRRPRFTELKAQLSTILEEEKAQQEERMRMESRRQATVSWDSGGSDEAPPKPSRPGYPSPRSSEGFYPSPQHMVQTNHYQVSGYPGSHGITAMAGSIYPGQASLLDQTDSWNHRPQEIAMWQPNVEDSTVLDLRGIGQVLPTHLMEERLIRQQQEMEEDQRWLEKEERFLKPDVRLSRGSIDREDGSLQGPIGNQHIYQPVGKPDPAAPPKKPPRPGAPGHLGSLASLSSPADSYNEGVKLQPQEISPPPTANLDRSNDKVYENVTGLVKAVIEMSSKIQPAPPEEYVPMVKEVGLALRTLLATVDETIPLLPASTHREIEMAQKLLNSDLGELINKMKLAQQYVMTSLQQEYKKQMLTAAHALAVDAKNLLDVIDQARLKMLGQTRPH
The test system of experiment [4] is Fibrinogen (Alexa647-labelled). In words: fibrinogen binders on compound microarrays, profiling panel, artefact control for SMM control-protein annotation, biochemical, small-molecule microarray, 635/667 nm fluorescence (AID 1131).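 Further: z-score merges 667 nm fluorescence with per-spot signal-to-noise over triplicate slides.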 Conditions: fibrinogen-A647 binding fluorescence, higher = more signal.
In experiment [5] the target is Follistatin (Homo sapiens) (UniProt P19883). In words: follistatin binders on small-molecule microarrays, primary screen, biochemical, small-molecule microarray, 635/667 nm fluorescence (AID 1132). Conditions: FST binding, 635 nm fluorescence, higher = more signal.
Chain of Follistatin (Homo sapiens) (P19883 whole entry, looked up): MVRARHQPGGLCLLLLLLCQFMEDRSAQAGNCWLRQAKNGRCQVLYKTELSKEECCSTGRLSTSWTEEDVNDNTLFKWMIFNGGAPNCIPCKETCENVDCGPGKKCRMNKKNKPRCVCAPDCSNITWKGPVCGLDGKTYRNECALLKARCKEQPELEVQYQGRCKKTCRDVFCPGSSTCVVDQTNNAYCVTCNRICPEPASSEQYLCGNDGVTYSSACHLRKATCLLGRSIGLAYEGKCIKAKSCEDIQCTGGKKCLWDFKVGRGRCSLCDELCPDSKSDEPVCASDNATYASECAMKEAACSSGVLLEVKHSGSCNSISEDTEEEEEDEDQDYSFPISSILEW
Experiment [6] has as its target Fibroblast growth factor 2 (Homo sapiens) (UniProt P09038). In words: FGF2 binders on small-molecule microarrays, primary screen, biochemical, small-molecule microarray, 635/667 nm fluorescence (AID 1133). Conditions: small-molecule microarray binding, FGF2, fluorescence 635/667; higher = more signal.
The nature of experiment [7]: mitochondrial membrane potential change in A549 cells, profiling panel, cell-based, JC-1 fluorescence, basal, 24 h, 100 nL (AID 1138).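 Further: A549 lung adenocarcinoma cells under basal conditions with no added stimulus; test concentration not given here.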 Conditions: higher = more signal.
Experiment [8] deals with Lefty1. As to the kind of experiment: Lefty1 binders on small-molecule microarrays, primary screen, biochemical, small-molecule microarray, 635/667 nm fluorescence (AID 1139). Conditions: small-molecule microarray binding, fluorescence 635/667; higher = more signal.
In experiment [9] the test system is wheat germ agglutinin (Triticum aestivum), Alexa647-labelled. As to the kind of experiment: wheat germ agglutinin binders on compound microarrays, profiling panel, artefact control for SMM control-protein annotation, biochemical, small-molecule microarray, 635/667 nm fluorescence (AID 1140).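 Further: score merges 667 nm feature emission with signal to noise over triplicate slides.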 Conditions: WGA-A647 binding, 635 nm fluorescence, higher = more signal.

Experiment [10] addresses Luciferin 4-monooxygenase (Photinus pyralis) (UniProt P08659). In words: firefly luciferase enzyme inhibitors, primary screen, biochemical, luminescence, purified enzyme, 2006 set (AID 1141).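 Further: cell-free assay with purified firefly luciferase at 100 ng per well in PBS; test concentration not given here.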 The settings on record: SteadyGlo luminescence, 30 min, higher = more signal, called active from +8 up or from −8 down.
The test system of experiment [11] is Wnt5a (protein binding on small-molecule microarray). As to the kind of experiment: Wnt5a binders on small-molecule microarray, primary screen, biophysical, 635/667 nm fluorescence (AID 1142).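 Further: fluorescence read at 667 nm with signal to noise per printed feature.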 Conditions: 635 nm fluorescence, higher = more signal.
Experiment [12] is described as follows: cell viability in Huh7 cells, primary screen, cytotoxicity control for HCV replication inhibitor project, CellTiter-Glo luminescence, basal, 48 h (AID 1143).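 Further: Huh7 hepatoma cells carrying a hepatitis C replication reporter with no stimulus; test concentration not given here.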 Conditions: Huh7 HCV replicon, higher = more signal, called active from +8 up or from −8 down. (Cellular ATP, detected with luciferase, serves as a proxy for viable cell number.)
Experiment [13] can be described thus: P. aeruginosa biofilm formation inhibitors, primary screen, PAO1 strain, BacTiter-Glo luminescence, LB-PBS (AID 1144). The settings on record: 12 h, higher = more signal.
The nature of experiment [14]: CREB reporter modulators without forskolin, primary screen, cell-based, PC12, CRE-LacZ reporter, unstimulated (AID 1145). Conditions: no forskolin, luminescence, 4.5 h, higher = more signal, called active from +8 up or from −8 down.
Experiment [15] in a line: CREB reporter modulators under forskolin, primary screen, cell-based, PC12, CRE-LacZ reporter, forskolin-stimulated (AID 1146).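 Further: PC12 cells with 6xCRE LacZ reporter stimulated by forskolin 10 µM; beta-galactosidase reporter signal reflecting CREB driven transcription.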 The settings on record: luminescence, 4.5 h, higher = more signal, called active from +8 up or from −8 down.
In experiment [16] the target is Streptavidin (Streptomyces avidinii) (UniProt P22629). As to the kind of experiment: streptavidin binders on small-molecule microarray, primary screen, artefact control for SMM compound annotation, biophysical, 635/667 nm fluorescence (AID 1147).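 Further: signal reflects streptavidin binding to arrayed compounds as a control protein.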 Conditions: streptavidin binding, higher = more signal.
Chain of Streptavidin (Streptomyces avidinii) (P22629 whole entry, looked up): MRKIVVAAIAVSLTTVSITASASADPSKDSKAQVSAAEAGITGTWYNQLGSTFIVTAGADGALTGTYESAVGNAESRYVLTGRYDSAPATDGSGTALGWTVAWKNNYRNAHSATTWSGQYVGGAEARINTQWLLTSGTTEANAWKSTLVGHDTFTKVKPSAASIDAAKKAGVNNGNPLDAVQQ
A short description of experiment [17]: small-molecule binders of probe aInhba, primary screen, biochemical, small-molecule microarray, 635/667 nm fluorescence (AID 1148).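 Further: score merges 667nm spot fluorescence with signal-to-noise for antibody binding to printed compounds.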 The settings on record: higher = more signal.
For experiment [18], the target named is Torsin-1A (Homo sapiens) (UniProt O14656). As to the kind of experiment: torsin A binders from cell lysate, primary screen, small-molecule microarray, wild-type, 635/667 nm (AID 1149). Conditions: COS7 hTOR1A-WT lysate, 635 nm fluorescence, higher = more signal.
Chain of Torsin-1A (Homo sapiens) (O14656 whole entry, looked up): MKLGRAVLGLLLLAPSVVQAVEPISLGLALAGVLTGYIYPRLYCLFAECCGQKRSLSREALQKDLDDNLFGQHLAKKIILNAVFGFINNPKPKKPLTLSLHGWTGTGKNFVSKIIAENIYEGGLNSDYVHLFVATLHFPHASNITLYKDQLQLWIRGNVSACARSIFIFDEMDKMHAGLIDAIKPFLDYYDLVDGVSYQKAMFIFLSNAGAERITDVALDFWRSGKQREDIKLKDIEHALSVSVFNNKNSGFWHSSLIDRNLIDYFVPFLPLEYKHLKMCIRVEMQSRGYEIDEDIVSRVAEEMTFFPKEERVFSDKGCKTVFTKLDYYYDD
The target is the same in experiment [19]. In words: small-molecule binders of mutant TOR1A in lysate, primary screen, cell lysate, small-molecule microarray, COS7 lysate, 635/667 nm fluorescence (AID 1150).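 Further: score pools 667 nm emission and signal to noise measuring lysate protein binding.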 Conditions: COS7 hTOR1A mutant lysate, 635 nm fluorescence, higher = more signal.
Experiment [20] has as its system Sonic hedgehog protein (Shh). As to the kind of experiment: small-molecule binders of Shh protein, primary screen, biochemical, small-molecule microarray, 635/667 nm fluorescence (AID 1151).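 Further: Shh protein binding to compounds spotted on small-molecule microarray slides; score combines spot fluorescence intensity with signal-to-noise across triplicate slides.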 Conditions: small-molecule microarray binding, 635 nm fluorescence; higher = more signal.

Chain of Fibroblast growth factor 2 (Homo sapiens) (P09038 whole entry, looked up): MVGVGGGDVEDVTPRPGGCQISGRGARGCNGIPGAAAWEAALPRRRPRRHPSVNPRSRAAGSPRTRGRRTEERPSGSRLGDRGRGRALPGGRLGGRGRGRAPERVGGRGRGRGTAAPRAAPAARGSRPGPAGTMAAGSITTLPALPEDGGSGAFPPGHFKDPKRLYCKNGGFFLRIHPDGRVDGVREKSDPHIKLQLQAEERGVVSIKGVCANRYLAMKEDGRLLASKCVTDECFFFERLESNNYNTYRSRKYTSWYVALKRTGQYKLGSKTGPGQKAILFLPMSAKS
Chain of Luciferin 4-monooxygenase (Photinus pyralis) (P08659 whole entry, looked up): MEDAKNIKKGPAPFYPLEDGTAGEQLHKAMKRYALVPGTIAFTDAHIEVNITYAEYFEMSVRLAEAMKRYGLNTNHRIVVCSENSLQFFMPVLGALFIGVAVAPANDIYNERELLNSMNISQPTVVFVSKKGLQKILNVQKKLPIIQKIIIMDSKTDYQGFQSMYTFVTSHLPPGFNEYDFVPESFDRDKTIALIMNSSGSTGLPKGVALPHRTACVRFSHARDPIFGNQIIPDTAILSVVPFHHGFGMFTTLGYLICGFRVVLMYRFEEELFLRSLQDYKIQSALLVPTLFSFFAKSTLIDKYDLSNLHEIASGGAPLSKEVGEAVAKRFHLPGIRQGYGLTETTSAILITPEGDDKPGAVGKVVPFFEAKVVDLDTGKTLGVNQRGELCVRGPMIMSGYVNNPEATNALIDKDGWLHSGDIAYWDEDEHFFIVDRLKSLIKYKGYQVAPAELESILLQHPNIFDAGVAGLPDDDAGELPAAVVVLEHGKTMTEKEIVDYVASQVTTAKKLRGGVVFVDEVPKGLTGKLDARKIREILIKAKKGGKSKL

In the case of `[N-]=[N+]=NCc1ccccc1C[C@]1(C(=O)N2CCOCC2)N=C(c2ccc(OCCCO)cc2)O[C@H]1c1ccccc1N=[N+]=[N-]`, the composite z-score in [1] came out at 0.595; in [2], 1.23; in experiment [3], 0.0652; in [4], 0.987; in experiment [5], 1.33; in [6], 0.823. Further, the composite z-score in experiment [8] was found to be 1.31; in experiment [9], 1.03; in experiment [11], 0.774; in [16] it was 0.808; in [17] it was 0.0179; in experiment [18], 1.49. Also, the composite z-score was determined as 1.44 in experiment [19] and 1.02 in [20]. Further, the z-score is 0.274 in experiment [7]; -7.46 (inactive) in [10]; -5.5 (inactive) in [12]; -0.447 (inactive) in experiment [13]; -0.0017 (inactive) in experiment [14]; -1.86 (inactive) in experiment [15].
As to `COCCOC(=O)N1C(=O)[C@@]2(c3ccccc31)[C@H](c1ccc(O)cc1)N1[C@H](c3ccccc3)[C@H](c3ccccc3)OC(=O)[C@H]1[C@@H]2C(=O)NC[C@H](O)c1ccccc1`, the composite z-score in experiment [1] is 2.08; in experiment [2], 1.2; in experiment [3], -0.0504; in experiment [4], 0.068; in experiment [5], 0.532; in experiment [6], -0.104. Besides, the composite z-score was 0.282 in experiment [8]; 0.0324 in [9]; -0.0136 in experiment [11]; -0.551 in experiment [16]; 0.0051 in [17]; 0.849 in experiment [18]. Moreover, the composite z-score was 0.805 in experiment [19] and 0.474 in experiment [20]. Besides, the z-score was -0.767 in experiment [7]; 0.733 (inactive) in [10]; -1.03 (inactive) in experiment [12]; 0.494 (inactive) in experiment [13]; 0.595 (inactive) in experiment [14]; 1.31 (inactive) in [15].
`CCCCN1CC=CC23O[C@@H]4C=CCOC(=O)[C@@H]4[C@H]2C(=O)N(CCCCCO)[C@@H]3C1=O` (stereo not given in full): the composite z-score in [1] is 0.0981; in experiment [2] it was -0.444; in [3], -0.204; in experiment [4] it was -0.921; in experiment [5] it was -0.712; in experiment [6], -0.342. Further, the composite z-score in experiment [8] is -0.393; in experiment [9], -0.651; in experiment [11] it was -0.103; in [16] it was -1.32; in [17] it was -0.0531; in experiment [18], -0.915. Besides, the composite z-score came to 1.23 in [19] and 1.07 in experiment [20]. In addition, the z-score was -0.478 in experiment [7]; 0.01 (inactive) in experiment [10]; 0.445 (inactive) in [12]; -1.08 (inactive) in experiment [13]; -0.761 (inactive) in [14]; -0.645 (inactive) in experiment [15].
For the compound `O=C1O[C@H](c2ccccc2)[C@H](c2ccccc2)N2[C@H]1[C@@H](C(=O)Nc1nc3ccccc3s1)[C@]1(C(=O)Nc3ccc(C#CC4(O)CCCCCC4)cc31)[C@H]2c1ccc(OCCO)cc1`, the composite z-score in [1] was found to be 2; in experiment [2], 1.14; in experiment [3] it was 0.429; in [4] it was 0.976; in [5] it was 1.43; in experiment [6], 1.39. Also, the composite z-score in experiment [8] amounted to 1.05; in [9], 0.921; in experiment [11], 0.248; in [16] it was 1.18; in experiment [17], 0.284; in experiment [18], 0.401. Moreover, the composite z-score in [19] stood at 1.01; in experiment [20] it was 1.68. The z-score in experiment [7] was -2.27; in experiment [10], -2.79 (inactive); in experiment [12], -1.04 (inactive); in [13], -1.88 (inactive); in experiment [14], -0.402 (inactive); in experiment [15], 0.858 (inactive).
With `CCOC(=O)[C@H]1C/C=C/C[C@H](C(=O)OCC)C(=O)O[C@H]2[C@@H](OC)O[C@H](CO)[C@@H](OC(=O)Nc3cccc(F)c3)[C@@H]2OC1=O`, the composite z-score is 1.82 in [1]; 0.712 in experiment [2]; 0.154 in experiment [3]; 0.966 in experiment [4]; 0.247 in [5]; 0.0815 in experiment [6]. In addition, the composite z-score in experiment [8] was 1.11; in experiment [9], 0.452; in experiment [11] it was 0.39; in experiment [16], 0.555; in experiment [17] it was 0.83; in experiment [18], -0.24. The composite z-score in experiment [19] came out at 0.118; in experiment [20] it was 0.849. The z-score in [7] was -2.01; in experiment [10], -1.14 (inactive); in experiment [12], -6.52 (inactive); in experiment [13], -0.509 (inactive); in experiment [14], 0.765 (inactive); in experiment [15], -0.848 (inactive).

These data come from PubChem BioAssay.
